# Rows were chosen to be rich in hits. Some 2.7% of all compounds tested hit in one or more screens of this group.
# 12-LOX inh: blocks human arachidonate 12S-lipoxygenase | P18054 | purified 12hLO, xylenol orange hydroperoxide absorbance | Potency, µM (doses to about 108 µM), inactives show at the highest dose activity change, negative = inhibition, actives largely listed as inhibitors | 580,000 compounds, 1.1% hits; also: % is scaled to controls: 0 for no effect and ±100 for the full control effect
# Target sequence (P18054 whole entry, looked up): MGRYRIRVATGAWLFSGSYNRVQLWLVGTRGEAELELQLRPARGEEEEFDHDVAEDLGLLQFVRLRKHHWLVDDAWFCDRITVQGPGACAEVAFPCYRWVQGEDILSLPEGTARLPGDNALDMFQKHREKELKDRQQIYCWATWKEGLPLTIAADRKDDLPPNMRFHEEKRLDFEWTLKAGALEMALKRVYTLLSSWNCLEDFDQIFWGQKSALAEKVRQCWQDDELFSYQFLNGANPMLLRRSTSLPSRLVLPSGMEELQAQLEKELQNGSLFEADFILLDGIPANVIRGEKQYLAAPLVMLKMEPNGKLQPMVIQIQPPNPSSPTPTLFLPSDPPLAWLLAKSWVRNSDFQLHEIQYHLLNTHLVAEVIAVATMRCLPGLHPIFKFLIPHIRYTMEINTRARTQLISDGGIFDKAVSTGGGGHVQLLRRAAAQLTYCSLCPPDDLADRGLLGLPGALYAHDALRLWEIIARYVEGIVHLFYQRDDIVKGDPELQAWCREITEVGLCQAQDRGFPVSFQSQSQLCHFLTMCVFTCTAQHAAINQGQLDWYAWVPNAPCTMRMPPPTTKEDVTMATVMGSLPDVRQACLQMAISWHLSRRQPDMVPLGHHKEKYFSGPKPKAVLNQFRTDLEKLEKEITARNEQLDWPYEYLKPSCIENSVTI
#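 Hydroperoxide product was detected by ferrous iron/xylenol orange as the 573 to 405 nm absorbance ratio. Arachidonic acid at 40 uM (final) was turned over for 30 min at room temperature by 150 nM human 12hLO, pH 7.0 Hepes buffer, after 15 min compound preincubation.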
# TGFb SMAD3 inh: blocks TGF-b signaling. HepG2 CAGA-GFP TGF-b/SMAD3 reporter, GFP fluorescence, 18 h; TGF-beta stimulated, 500 pg/mL final. Potency, µM (top dose mostly 46.1 µM), for the others: top-dose activity, negative = inhibition, hits mostly inhibitors. 410,000 compounds, 1.2% hits. AID 588855; also: % is scaled to controls: 0 for no effect and ±100 for the full control effect; nearly all actives have a fitted effect of over 65% in size
#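 Smad-responsive CAGA-GFP expression was quantified in HEPG2 cells exposed to compounds and 500 pg/mL final TGF-beta for 18 h at 37 degrees C; unstimulated wells defined full inhibition.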
# HepG2 viability: HepG2 cytotoxicity, counter-screen for TGF-b inhibitors | HepG2 CAGA-GFP viability, ATP luminescence, 18 h | Potency, µM (highest dose often 46.1 µM), for the others: at the top dose activity change, negative = cytotoxicity, usual class: cytotoxic | 410,000 compounds, 0.76% hits | AID 588856
#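 HepG2 CAGA-GFP cells (1000/well, DMEM with 1% FBS) received compound, then TGF-beta at 500 pg/mL final, and were incubated 18 hours at 37 degrees C. Viability was read by CellTiter-Glo luminescence. Media-only wells were set as complete cell-killing and DMSO as no toxicity.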
# ATXN viability: viability counter-screen for ATXN expression inhibitors. S2 cells (HEK-293 line with an ATXN2-luciferase reporter) viability, CellTiter-Fluor protease fluorescence, 24 h. Potency, µM (top dose mostly 56.7 µM), hits mostly cytotoxic. 400,000 compounds, 0.49% hits. AID 651635; also: nearly all actives have a fitted effect of over 40% in size
# ATXN2 expr inh: reduces ATXN2 reporter expression in HEK-293 cells | HEK-293 ATXN2-luciferase reporter, luminescence, 24 h | Potency, µM (titrated, usually from 57 µM), without a hit: at the highest dose activity change, negative = inhibition, usual class: inhibitors | 360,000 compounds, 0.72% hits | AID 1745845; also: % is scaled to controls: 0 for no effect and ±100 for the full control effect; nearly all actives have a fitted effect of over 55% in size
#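 qHTS (up to 57 uM final) was run with 24 h compound exposure of reporter cells at 37 °C. Each well was multiplexed: SteadyGlo luminescence measured ATXN2-luciferase expression after a fluorogenic Gly-Phe-AFC viability readout (25 uM final).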
# An asterisk follows results filed as active; i = inactive; ? = inconclusive; . = no result given; ! = not confirmed by another sample; [ ] = remark or other dose. Calls follow the shape of the dose curve; as a rule, active = well fitted curve in the direction sought with a large enough effect; inconclusive = small, poorly fitted or top-dose-only effect, or another doubt; inactive = no such curve, though single readings can be large; an effect the other way counts as inactive or inconclusive. Potency is read from the fitted curve at half-maximal effect.
SMILES,12-LOX inh,TGFb SMAD3 inh,HepG2 viability,ATXN viability,ATXN2 expr inh
O=C(NCc1ccc(-c2nc3ccccc3s2)cc1)c1ccco1,-19%,15%,10%,i,-19%
c1ccc(-n2ncc3c(Oc4cccnc4)ncnc32)cc1,19%,.,.,.,.
CCOC(=O)c1ccc(N2CN(CCc3ccccc3)CNC2=S)cc1,45µM*,-23%,-14%,?,0%
CCc1ccc(S(=O)(=O)NCc2cccn2Cc2cccc(C)c2)cc1,-36%,?,-100%,?,?
Nc1nc2c(s1)CCc1c-2cnn1-c1ccccc1,.,18µM*,-121%,?,.
CC(=O)C1=C(O)C(=O)N(c2nccs2)C1c1ccccc1 (configuration not stated),8.9µM*,1%,17%,i,1%
c1cc(SSc2ccncc2)ccn1,6.3µM*,-12%,1%,i,.
COc1ccc(NC(=O)Nc2cccc([N+](=O)[O-])c2)cc1Cl,-6%,?,-42%,?,-29%
CCN(C(=O)COC(=O)c1cccc2c(=O)c(C)c(-c3ccccc3)oc12)c1ccccc1,18%,.,.,.,.
Cc1ccc(Nc2nc(-c3c[nH]c(C(=O)N4CCCC4)c3)cs2)cc1F,-82%,.,.,.,.
COc1cccc(NC(=S)NC(Cc2ccccc2)c2ccccc2)c1 (configuration not stated),40µM*,22µM*,-24%,i,.
Oc1cc(Nc2ccccc2)cc2cccnc12,?,32µM*,11µM*,?,32µM*
COc1cccc(C2=C(C(C)=O)Sc3nnc(-c4ccc(Cl)cc4)n3N2C(C)=O)c1,30%,.,.,.,.
Cc1ccc(C(=O)Nc2ccc(-c3nccs3)cc2)c(C)c1,46%,.,.,.,.
Cc1[nH]c2ccccc2c1CCNC(=O)c1ccc2c(c1[N+](=O)[O-])C(=O)c1ccccc1C2=O,0%,?,-34%,?,-10%
Nc1nc2c(s1)C(c1cccc(OCc3cccc(F)c3)c1)CC(=O)N2 (configuration not stated),3.5µM*,.,.,.,.
Cc1ccc2nc(-c3cccc(Br)c3)c(Cc3cccc(F)c3)n2c1,2%,.,.,.,.
Cc1oc2ncn(CC(C)C)c(=O)c2c1C(=O)Nc1cc(F)ccc1F,-20%,-5%,3%,?,35µM*
CCOc1ccccc1NC(=O)CC1C(=O)Nc2ccccc2N1C(=O)c1ccccc1OC (configuration not stated),-19%,.,.,.,.
CC[C@@]1(C(=O)O)C[C@H](C(=O)NCc2ccncc2)[C@H](c2ccc(OC)cc2)N1C,4%,.,.,.,.
C/C(=N\NC(=S)NC(C)C)c1ccc(Cl)s1,45µM*,?,-32%,i,18%
Cc1cc(NCc2ccccc2)n2ncnc2n1,0%,1%,1%,i,-20%
CCCC(=O)N1CCCC(c2noc(COc3ccccc3)n2)C1 (configuration not stated),44%,.,.,.,.
O=C1CCc2cc(-c3csc(NC4CC4)n3)ccc2N1,35µM*,.,.,.,.
COc1cccc(CNC(=O)c2nc(-c3ccccc3)oc2C)c1,-19%,.,.,.,.
SMILES,12-LOX inh,TGFb SMAD3 inh,HepG2 viability,ATXN viability,ATXN2 expr inh
Nc1ncnc2c1c(-c1ccc(Oc3ccccc3)cc1)cn2C1CCCC1,1%,22µM*,-70%,?,-34%
CC1CCC(C(C)C)C(OC(=O)COC(=O)c2cccn2C)C1 (configuration not stated),11%,-1%,-78%,i,1%
Clc1ccc(/C=C/c2nc3ccccc3[nH]2)cc1,-13%,0%,11µM*,?,?
Cc1nc2c(=O)[nH]c(=S)n(C)c2nc1C,32µM*,-10%,-10%,i,-6%
CC1(C)CC(=O)C2=C(C1)Nc1ccccc1S2,25µM*,10%,-12%,i,-12%
CCc1c(CN2CCN(c3ccc(F)cc3)CC2)csc1C,45µM*!,-18%,-33%,.,.
CCCCN(C(=O)c1ccc(-c2ccc(Cl)cc2)o1)c1c(N)n(CCC)c(=O)[nH]c1=O,16µM*!,-2%,-4%,i,-18%
O=C(Oc1cccc2cccnc12)c1ccco1,493%,13µM*,-53%,i,-7%
CCCCn1cnc2c1c(=O)n(CC(=O)Nc1cccc(F)c1)c(=O)n2CC(C)C,5%,.,.,.,.
O=C(O)c1cccc(-c2cc3ccccc3oc2=O)c1,-52%,.,.,.,.
O=c1c(=O)n(-c2ccc(F)c(F)c2)ccn1Cc1c(F)cccc1Cl,-3%,.,.,.,.
Clc1ccc(-c2cc3ccccn3c2)cc1,4µM*,.,.,.,.
CC[C@]12c3[nH]c4ccc(OC)cc4c3CCN1C(=O)C(CC(=O)NCC13CC4CC(CC(C4)C1)C3)C[C@@H]2C(=O)N1CCN(C(=O)c2ccco2)CC1 (some centres not stated),.,?,-4%,?,?
C(=N\Nc1cccc2cccnc12)/c1c[nH]c2ccccc12,32µM*,.,.,.,.
CCCCNC(=O)c1ccc2c(c1)n(Cc1ccc(F)cc1)c(=O)c1ccnn12,10%,.,.,.,.
CCN(CC)C(=O)C[C@@H]1c2nc(NC(=O)c3ccc(OC)cc3)sc2C[C@@H]2[C@](C)(CO)[C@H](O)CC[C@]21C,-23%,.,.,.,.
CN(C(=O)CSc1cn(CC(=O)N2CCCCC2)c2ccccc12)c1ccccc1,0%,?,-18%,.,.
COc1cccc(NC(=O)COC(=O)COc2ccc3c(C)cc(=O)oc3c2)c1,-12%,.,.,.,.
O=C(c1ccc(C(F)(F)F)cc1)N1CCC(c2nn(-c3ccc(F)cc3)c(=O)[nH]2)CC1,22µM*,.,.,.,.
CCCN(Cc1cccs1)C(=O)Nc1ccccc1OC,8%,.,.,.,.
CCn1c(-c2cccc(Cl)c2)n[nH]c1=S,28µM*,-9%,6%,i,-8%
CC(C)(C)c1cc(/C=C/C(=O)O)cc(C(C)(C)C)c1O,8.9µM*,.,.,.,.
Cc1c(C(=O)OCC2CCCO2)[nH]c2c1C(=O)CC(c1ccc(N(C)C)cc1)C2 (configuration not stated),6.3µM*,-3%,-27%,?,?
Cn1cc(S(=O)(=O)N2CCc3ccccc32)cc1C(=O)Nc1ccccc1F,-3%,.,.,.,.
COc1cccc(S(=O)(=O)N2CCCC(CN3CCOCC3)CC2)c1 (configuration not stated),19%,.,.,.,.
O=C1CC(c2ccccc2)Cc2[nH]c(=O)c(C(=O)Nc3ccc(OC(F)(F)F)cc3)cc21 (configuration not stated),-7%,-7%,6%,25µM*,-3%
CCCCC(=O)NC(c1ccccc1Cl)c1ccc2cccnc2c1O (configuration not stated),4%,?,-33%,?,2.8µM*
Cc1cc(C)cc(OC(C)C(=O)Nc2nonc2-c2ccc(Br)cc2)c1 (configuration not stated),-17%,16µM*,-56%,?,?
CCOC(=O)c1oc2c(c1C)C(=O)CSC2,10%,.,.,.,.

# Compound activity as filed in PubChem.
